The target in experiment [1] is T1, Aspartate--tRNA(Asp/Asn) ligase (Mycobacterium tuberculosis (strain ATCC 25618 / H37Rv)) (UniProt P9WFW3). Note: in the data most compounds retested in dose-response had high values.
T1 sequence (whole entry): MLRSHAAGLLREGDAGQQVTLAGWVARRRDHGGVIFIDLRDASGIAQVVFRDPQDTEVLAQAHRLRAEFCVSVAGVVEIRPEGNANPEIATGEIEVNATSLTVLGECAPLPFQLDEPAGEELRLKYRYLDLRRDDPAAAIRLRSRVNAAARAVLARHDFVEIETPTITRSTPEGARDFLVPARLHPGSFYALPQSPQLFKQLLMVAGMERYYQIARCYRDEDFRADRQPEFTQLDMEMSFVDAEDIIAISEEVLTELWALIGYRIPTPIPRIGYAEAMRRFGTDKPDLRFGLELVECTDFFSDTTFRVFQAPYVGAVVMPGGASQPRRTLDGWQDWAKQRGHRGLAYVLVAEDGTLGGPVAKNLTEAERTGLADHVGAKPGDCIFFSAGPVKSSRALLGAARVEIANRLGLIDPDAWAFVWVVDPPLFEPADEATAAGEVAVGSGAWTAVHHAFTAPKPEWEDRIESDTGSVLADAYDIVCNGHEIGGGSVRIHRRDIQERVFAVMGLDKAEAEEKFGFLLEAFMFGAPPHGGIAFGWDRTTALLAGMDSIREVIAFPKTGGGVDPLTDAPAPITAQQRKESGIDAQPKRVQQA
Description: Assay for Asp RNA synthetase-1 from Mycobacterium tuberculosis. The experiment is classed as functional. Details: scale not given: direction of the effect not stated beside the values. Conditions: 30 µM.

In experiment [2] the target is Shiga toxin 2 (Escherichia coli O157:H7) (UniProt P09385+P09386). Description: E. coli 0.157:H7 Shiga Toxin SOP - stx2 screening assay. Format: functional. More on the design: scale not given: direction of the effect not stated beside the values. Particulars: 30 µM.

Consider `O=C(NCCCn1nc2ccccn2c1=O)NC1CCC(O)CC1` (stereo not drawn), for which the Percent Effect is 4.86% in experiment [1] and -44.5% in experiment [2].

Regarding `Cc1cc(C)cc(OCCC(=O)N2CCOCC2c2ncon2)c1` (stereo not drawn), the Percent Effect in experiment [1] is 5.48%; in experiment [2] it was 33.2%.

For the compound `Cc1nccnc1N1CC[C@@H](NC(=O)c2cnccn2)[C@H](O)C1`, the results for the Percent Effect in experiment [1] and in experiment [2] were 3.96% and -24.4%, respectively.

Take `NC(=O)c1csc(C(=O)N2CCCCC2Cn2cccn2)c1` (stereo not drawn): the values for the Percent Effect in experiment [1] and in experiment [2] were -1.92% and 6.89%, respectively.

Consider `CCc1nc(C2CCCN2C(=O)c2nccnc2N)no1` (stereo not drawn), for which the Percent Effect in experiment [1] was -4.3%; in experiment [2], 8.58%.

On to `CN(Cc1ccccc1Br)C(=O)Cn1nc(-c2ccc(F)cc2)oc1=O`, for which the Percent Effect in experiment [1] was 7.4%; in experiment [2] it was -11.3%.

Turning to `Cc1nc(N2CCOCC2)nc2c1CN(C(=O)Cc1ccccn1)CC2`, the Percent Effect in experiment [1] was -2.71%; in experiment [2] it was -57.2%.

As to `COCCN(C)Cc1ccc(OC)c(OC(F)F)c1`, the Percent Effect was 2.53% in experiment [1] and -37.4% in experiment [2].

Take `CCOC(C)c1nc(CN2CCN(c3nccc(C)n3)CC2)cs1` (stereo not drawn): the Percent Effect in experiment [1] was -0.859%; in experiment [2], -1.8%.

For the compound `COCC(c1cccc(C(F)(F)F)c1)N(C)C(=O)c1cc(C)no1` (stereo not drawn), the figures for the Percent Effect in experiment [1] and in experiment [2] were -1.95% and 27.2%, respectively.

For `Cc1noc(C2CCN(C(=O)c3c(C)noc3C)CC2)n1`, the Percent Effect in experiment [1] is 0.55%; in experiment [2] it was -6.04%.

In the case of `CNc1nc2c(s1)C(=O)CN(C(=O)NCc1ccccc1)C2`, the Percent Effect in experiment [1] was 1.63%; in experiment [2], -6.79%.

`CC(C)(C)c1ncc2c(n1)CN(C(=O)c1ccc(-c3nc[nH]n3)cc1)C2`: the Percent Effect in experiment [1] was -2.37%; in experiment [2], -62.9%.

On to `COCCCN1CC2(CCCCN2C(=O)c2ccsc2)CC1=O` (stereo not drawn), for which the Percent Effect in experiment [1] was -3.53%; in experiment [2] it was -5.69%.

As to `Cc1nnc2n1CCN(CCOc1ccccc1)C2`, the Percent Effect was -6.3% in experiment [1] and -21.5% in experiment [2].

For the compound `CCn1cc(Br)c(C(=O)NCc2cnn(C)c2)n1`, the Percent Effect was -2.73% in experiment [1] and -41.5% in experiment [2].

As for `Cc1ccc(CCNC(=O)N2CCCC(Cc3nccn3C)C2)cn1` (stereo not drawn), the Percent Effect in experiment [1] is -1.82%; in experiment [2] it was -13.3%.

Take `O=S(=O)(c1cccs1)N1CCCn2nnc(CN3CCCCC3)c2C1`: the Percent Effect was 5.59% in experiment [1] and -16.9% in experiment [2].

Regarding `CN(C)c1ccc(C(=O)N2CCN(C(=O)N3CCCCC3)CC2)nn1`, the values for the Percent Effect in experiment [1] and in experiment [2] were -3.34% and -35%, respectively.

(Values after ChEMBL document CHEMBL3988442, “University of Dundee, Small-Polar-MMV Screening Library” (2021).)
